SMILES strings stand for the structures. Values joined by “and” are separate entries in the source; they are usually repeats but may differ in a detail not shown here. Equal values may be shown once. Active and inactive are the calls of the source. Unless noted, calls come from the whole dose curve; as a rule, active = well fitted curve in the direction sought with a large enough effect in the repeat runs; inconclusive = weak or mixed curves; inactive = flat fitted curve, though single readings scatter. Positions of bridges follow the written chain, without caps; N, C: chain ends. Residues, ends and D or L forms follow the SMILES beside them.

Assay [1] in a line: qHTS assay to test for compound auto fluorescence at 535 nm (green) in HEK293 cells (AID 720680). Note: potency is the fitted concentration of half-maximal effect.
Assay [2] is described as follows: qHTS assay to test for compound auto fluorescence at 460 nm (blue) in HEK293 cell free culture (AID 720681). Note: potency is the fitted concentration of half-maximal effect. The essentials: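 Blue fluorescence (Ex 405/Em 460 nm, triamterene-equivalent) was read immediately after pin transfer of compound or DMSO into medium (DMEM, 10% FBS) without cells.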
In general terms: Quantitative high-throughput screening tests each substance at several concentrations.

Assay [3] is described as follows: qHTS assay to test for compound auto fluorescence at 535 nm (green) in HEK293 cell free culture (AID 720682). Note: potency is the fitted concentration of half-maximal effect. Summed up:
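Each library compound, or DMSO control, is added by pintool to medium alone, comprising DMEM and 10% FBS. Emission at 535 nm following 485 nm excitation is quantified against fluorescein.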

Assay [4] can be described thus: qHTS assay to test for compound auto fluorescence at 590 nm (red) in HEK293 cell free culture (AID 720683). Summed up: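 Red-channel autofluorescence of compounds in culture medium (DMEM, 10% FBS), no cells, measured at 540/590 nm. Rose Bengal sodium is the reference fluorophore for equivalence.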
Assay [5] can be described thus: qHTS assay to test for compound auto fluorescence at 590 nm (red) in HepG2 cell free culture (AID 720684). Summed up:
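No cells present: MEM + 10% FBS only. Compound pinned in, red label read (540/590 nm). Activity = fluorescence equivalent to Rose Bengal sodium.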

Assay [6] can be described thus: qHTS assay to test for compound auto fluorescence at 460 nm (blue) in HepG2 cell free culture (AID 720685). The essentials: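 Cell-free plates of MEM plus 10% FBS received 23 nL compound or DMSO vehicle; blue-channel (405/460 nm) intensity scored against triamterene as reference fluorophore.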
Assay [7] in a line: qHTS assay to test for compound auto fluorescence at 460 nm (blue) in HepG2 cells (AID 720687). The essentials:
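Blue-channel autofluorescence (Ex/Em 405/460 nm, triamterene-equivalent) was measured after 1 hr compound exposure at 37 C, 5% CO2. Cells were HepG2, plated overnight at 37 C in MEM plus 10% FBS.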

Assay [8] deals with Glucocorticoid receptor (Homo sapiens) (UniProt P04150). Kind of assay: qHTS assay to identify small molecule agonists of the glucocorticoid receptor (GR) signaling pathway (AID 720691; active = well fitted activation curve with a large enough effect in the signal ratio in the repeat runs, not every such curve was filed as active; inconclusive = weak or mixed curves, or effect the other way; inactive = no such curve, though single readings can be large or run the other way; the % refers to the signal ratio; note: potency is the fitted concentration of half-maximal effect). To be noted: GR-bla HeLa, beta-lactamase reporter ratio, 18 h; activation: at 62.4 µM (top of the series). Summed up:
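Agonist-mode qHTS in HeLa cells stably expressing a glucocorticoid-response-element beta-lactamase reporter. Fluorescence intensity read with FRET substrate (2 h, room temperature) after 18 h compound treatment at 37 C.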

Assay [9] shares this target. The assay is described as follows: qHTS assay to identify small molecule antagonists of the glucocorticoid receptor (GR) signaling pathway (AID 720692; active = well fitted inhibition curve with a large enough effect in the signal ratio in the repeat runs, not every such curve was filed as active; inconclusive = weak or mixed curves, or effect the other way; inactive = no such curve, though single readings can be large or run the other way; the % refers to the signal ratio). The essentials: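 Inhibition of dexamethasone-driven (5 nM final) beta-lactamase expression was measured in GRE-reporter HeLa cells over 18 h at 37C. Fluorescence was read after 2 h with the B/G FRET substrate at room temperature.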

The nature of assay [10]: qHTS assay to test for compound auto fluorescence at 535 nm (green) in HepG2 cell free culture (AID 720686). Note: potency is the fitted concentration of half-maximal effect.
Tags give direction and shape of the fitted curve or compound fluorescence and quenching.

Sequence of Glucocorticoid receptor (Homo sapiens) (P04150 whole entry, looked up): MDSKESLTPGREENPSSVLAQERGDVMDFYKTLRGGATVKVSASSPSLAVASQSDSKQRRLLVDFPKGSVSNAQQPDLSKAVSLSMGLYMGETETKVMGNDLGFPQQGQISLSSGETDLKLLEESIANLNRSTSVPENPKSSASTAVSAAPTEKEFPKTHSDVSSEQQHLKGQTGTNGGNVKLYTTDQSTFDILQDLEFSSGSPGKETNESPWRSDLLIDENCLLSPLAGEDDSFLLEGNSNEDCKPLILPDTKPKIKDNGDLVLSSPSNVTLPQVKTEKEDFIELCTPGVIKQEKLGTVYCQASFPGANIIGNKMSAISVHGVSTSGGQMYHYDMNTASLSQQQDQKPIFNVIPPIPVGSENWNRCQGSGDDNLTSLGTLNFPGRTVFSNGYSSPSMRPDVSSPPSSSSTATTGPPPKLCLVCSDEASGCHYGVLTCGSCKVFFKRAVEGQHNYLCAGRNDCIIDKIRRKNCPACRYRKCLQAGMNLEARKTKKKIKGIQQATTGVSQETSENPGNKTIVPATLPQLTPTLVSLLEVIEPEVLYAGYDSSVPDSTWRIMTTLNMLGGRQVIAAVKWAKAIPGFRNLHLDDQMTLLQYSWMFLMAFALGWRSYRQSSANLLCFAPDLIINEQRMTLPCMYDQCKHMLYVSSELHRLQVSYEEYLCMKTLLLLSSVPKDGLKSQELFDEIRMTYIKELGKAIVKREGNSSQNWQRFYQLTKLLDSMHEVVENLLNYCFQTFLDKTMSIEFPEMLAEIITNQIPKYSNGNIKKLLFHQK

In the case of `CN(C(=O)CO)c1c(I)c(C(=O)NCC(O)CO)c(I)c(C(=O)NCC(O)CO)c1I` (stereo unspecified), the Potency result in [1], in assay [2], in assay [3], in [4], in assay [5] and in [8] was “inactive” throughout. The result in assay [6] and in [7] was inactive.

`NCCCC[C@H](NC(=O)[C@@H]1CCCN1C(=O)[C@@H]1CSSC[C@H](NC(=O)CNC(=O)CNC(=O)CN)C(=O)N[C@@H](Cc2ccc(O)cc2)C(=O)N[C@@H](Cc2ccccc2)C(=O)N[C@@H](CCC(N)=O)C(=O)N[C@@H](CC(N)=O)C(=O)N1)C(=O)NCC(N)=O` (H-GGGCYFQNCPKG-NH2; disulfide 4-9): the Potency entry in [1], in assay [2], in [3], in assay [4], in assay [5] and in [8] was “inactive” throughout. Further, the Potency entry in assay [9] was “inactive”. Besides, the molecule was called inactive in [6] and in assay [7].

On to `C[C@H](O)[C@H](O)[C@H]1CNc2nc(N)[nH]c(=O)c2N1`, for which the Potency entry in assay [1], in assay [3], in assay [4], in assay [5], in assay [10] and in assay [8] was “inactive” in each case. The Potency in [2] is 12.6 µM (active).

As for `Cc1ccccc1OCC(O)CNCCOc1ccc(C(N)=O)cc1` (stereo unspecified), the Potency entry in [1], in assay [2], in assay [3], in [4], in [5] and in assay [8] was “inactive” in each case. In [9], the Potency entry is “inactive”. Also, the molecule was called inactive in assay [6] and in [7].

As for `O=C(O)CN(CC(=O)O)CC1=CC2C(=CC1=O)Oc1cc(O)c(CN(CC(=O)O)CC(=O)O)cc1C21OC(=O)c2ccccc21` (stereo unspecified), the Potency in [1], in assay [3] and in assay [10] was 11.2 µM [fluorescent] (active) throughout. Also, in assay [2], the Potency entry was “inactive”. In [6], the result was inactive.

In the case of `O=C(OCc1ccccc1)c1cccnc1`, the Potency result in [1], in [2], in assay [3], in assay [4], in [5] and in [8] was “inactive” in each case. Also, the molecule was classed as inactive in [6] and in [7].

Regarding `CC(=O)Oc1cc(C)c(OC(C)=O)c2ccccc12`, the Potency entry in [2], in assay [3], in assay [4], in assay [5], in [10] and in assay [8] was “inactive” each time. Further, the molecule was classed as inactive in [6] and in assay [7].

Regarding `COC(=O)C1=C(C)NC(C)=C(C(=O)O[C@H]2CCN(Cc3ccccc3)C2)[C@H]1c1cccc([N+](=O)[O-])c1`, the Potency result in assay [1], in [2], in [3], in [4], in assay [5] and in [8] was “inactive” throughout. The outcome in [6] and in [7] was inactive.

Turning to `COc1cc2[nH]c(C)c(CCN3CCN(c4ccccc4)CC3)c2cc1OC`, the Potency result in assay [1], in assay [2], in [3], in [4], in [5] and in [8] was “inactive” throughout. Besides, in assay [9], the Potency result is “inactive”. Moreover, the molecule was called inactive in [6] and in assay [7].

Regarding `C#CCC(Cc1cnc2nc(N)nc(N)c2n1)c1ccc(C(=O)N[C@@H](CCC(=O)O)C(=O)O)cc1` (stereo partly specified), the Potency result in assay [1], in [3], in assay [4], in assay [5], in assay [10] and in assay [8] was “inactive” each time.

For `COC(=O)[C@H]1[C@H]2C[C@@H]3c4[nH]c5cc(OC)ccc5c4CCN3C[C@H]2C[C@H](OC)[C@@H]1OC`, the Potency entry in assay [1], in assay [3], in [4], in assay [5], in assay [10] and in assay [8] was “inactive” throughout. In assay [9], the Potency result was “inactive”.

For `CCCCCCCCCCCCCCCC(=O)O[C@@H]1[C@@H](O)[C@@H](O)[C@@H]([C@H](NC(=O)[C@@H]2C[C@@H](CCC)CN2C)[C@H](C)Cl)O[C@@H]1SC`, the Potency result in assay [1], in assay [2], in [3], in assay [4], in [5] and in [8] was “inactive” each time. Further, the outcome in assay [6] and in [7] was inactive.

As for `CCCCCCCCCCCC(=O)N(CCO)CCO`, the Potency entry in assay [1], in assay [2], in [3], in assay [4], in [5] and in assay [8] was “inactive” in each case. Also, the call in assay [6] and in assay [7] was inactive.

In the case of `CO/N=C(\C(=O)N[C@@H]1C(=O)N2C(C(=O)O)=CCS[C@H]12)c1csc(N)n1`, the Potency entry in [1], in assay [2], in assay [3], in [4], in assay [5] and in assay [8] was “inactive” throughout. For the same molecule, the outcome in assay [6] and in assay [7] was inactive.

Take `CO/N=C(\C(=O)N[C@@H]1C(=O)N2C(C(=O)O)=C(CSC(=O)c3ccco3)CS[C@H]12)c1csc(N)n1`: the Potency entry in assay [1], in assay [2], in [3], in [4], in [5] and in [8] was “inactive” throughout. The result in [6] was inactive.

`Cc1cc(/C=C/c2ccc3cc(N(C)C)ccc3[n+]2C)c(C)n1-c1ccccc1`: the Potency entry in assay [1], in assay [2], in assay [3], in assay [10] and in assay [8] was “inactive” each time. Besides, the call in assay [6] and in assay [7] was inactive.

For `Cc1cc2nc3c(=O)[nH]c(=O)nc-3n(C[C@H](O)[C@H](O)[C@H](O)COP(=O)(O)OP(=O)(O)OC[C@H]3O[C@@H](n4cnc5c(N)ncnc54)[C@H](O)[C@@H]3O)c2cc1C`, the Potency in assay [1] was 22.4 µM [fluorescent] (active); in [3] it was 15.8 µM [fluorescent] (active); in [10], 12.6 µM [fluorescent] (active). Besides, the Potency entry in assay [4], in [5] and in assay [8] was “inactive” throughout. Also, the result in [6] and in assay [7] was inactive.

For the molecule `COc1cc2c(cc1OC)CC(=O)N(CCCN(C)C[C@H]1Cc3cc(OC)c(OC)cc31)CC2`, the Potency entry in assay [1], in assay [2], in assay [3], in assay [4], in [5] and in assay [8] was “inactive” in each case. The outcome in [6] was inactive.

`COc1ccc(CCNC[C@H](O)c2ccc(O)cc2)cc1OC`: the Potency result in [1], in assay [2], in assay [3], in [4], in assay [5] and in [8] was “inactive” each time. Besides, the Potency entry in [9] was “inactive”. The result in [6] and in assay [7] was inactive.

As to `Cc1cc(Nc2ccccc2C(=O)O)ccc1Cl`, the Potency result in assay [1], in assay [2], in [3], in [4], in assay [5] and in assay [8] was “inactive” each time. The Potency entry in assay [9] was “inactive”. The call in assay [6] and in assay [7] was inactive.

On to `O=C(O)C1CCCN1` (stereo unspecified), for which the Potency result in assay [1], in assay [2], in [3], in assay [4], in assay [5] and in assay [8] was “inactive” throughout. For the same molecule, the Potency entry in assay [9] was “inactive”. Further, the molecule was classed as inactive in assay [6] and in [7].

Take `C[C@]12C=CC(=O)N[C@@H]1CC[C@@H]1[C@@H]2CC[C@]2(C)[C@@H](C(=O)Nc3cc(C(F)(F)F)ccc3C(F)(F)F)CC[C@@H]12`: the Potency entry in [1], in assay [2], in assay [3], in assay [4] and in assay [5] was “inactive” throughout. In addition, the result in assay [6] and in assay [7] was inactive. Moreover, the Potency in [8] is 26.8 µM (active).

Consider `CC(=O)[C@]1(O)Cc2c(O)c3c(c(O)c2[C@@H](O[C@H]2C[C@H](N)[C@H](O)[C@H](C)O2)C1)C(=O)c1c(O)cccc1C3=O`, for which the Potency result in assay [1], in assay [2], in assay [3], in [4] and in assay [5] was “inactive” each time. The call in [6] was inactive. Moreover, the Potency in [8] was 10.7 µM [inconclusive] (active) and 23.9 µM [inconclusive] (active).

For `O=C(O)c1cc(N=Nc2ccc(O)c(C(=O)O)c2)ccc1O`, the Potency entry in assay [1], in assay [2], in assay [3], in assay [4], in assay [5] and in assay [8] was “inactive” in each case. Also, the Potency entry in assay [9] was “inactive”. Also, the call in [6] and in [7] was inactive.

`CN(CC(=O)N1CCOCC1)Cc1c(Cl)cccc1NC(=O)c1ccccc1`: the Potency result in assay [1], in assay [2], in [3], in assay [4], in [5] and in [8] was “inactive” each time. In assay [9], the Potency result is “inactive”. Further, the outcome in assay [6] and in assay [7] was inactive.

With `CC(C)CCC[C@@H](C)[C@H]1CC(=O)C2=C3CC[C@H]4C[C@@H](O)CC[C@]4(C)[C@H]3CC[C@@]21C`, the Potency result in assay [1], in assay [2], in assay [3], in assay [4], in assay [5] and in [8] was “inactive” in each case. Also, the result in [6] and in assay [7] was inactive.

As to `O=C1C(=O)c2ncccc2-c2cccnc21`, the Potency result in assay [1], in assay [3], in assay [4], in assay [5], in assay [10] and in [8] was “inactive” throughout.

The record behind these values is PubChem BioAssay (Tox21).
